PAFAH1B3 FP inh – PAFAH1B3 enzyme inhibitors, primary screen, biochemical, fluorescence polarization, human. Platelet-activating factor acetylhydrolase IB subunit alpha1 (Homo sapiens), Q15102. recombinant PAFAH1B3, FP-rhodamine probe. inhibition, % at 3.39 µM. 340,000 compounds, 0.28% hits;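 active = inhibition above the screen-wide average of all tested compounds plus 3 SD, cut at about 25% in these data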;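 also: 0% = enzyme with DMSO only and 100% = wells lacking PAFAH1B3 protein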
Target sequence (Q15102 whole entry, looked up): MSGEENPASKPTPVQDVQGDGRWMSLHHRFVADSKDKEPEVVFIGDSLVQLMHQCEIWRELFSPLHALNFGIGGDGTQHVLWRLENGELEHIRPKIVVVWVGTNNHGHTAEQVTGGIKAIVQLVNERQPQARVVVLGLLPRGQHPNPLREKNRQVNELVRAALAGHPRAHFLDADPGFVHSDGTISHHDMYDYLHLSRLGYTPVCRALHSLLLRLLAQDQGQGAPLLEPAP
PP5 primary – PP5 phosphatase inhibitors, primary screen, biochemical, fluorescence; purified PP5c, OMFP substrate fluorescence; inhibition, % at 6.7 µM; 320,000 compounds, 0.18% hits;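 active = inhibition above the campaign's mean inhibition across all tested compounds plus 3 SD, cut at about 9.5% in these data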;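 also: 0% = DMSO only and 100% = 100 µM cantharidin control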
PP1 inh – PP1-alpha phosphatase inhibitors, primary screen, counter-screen for PP5 inhibitor project, biochemical, fluorescence, OMFP substrate, single point | Serine/threonine-protein phosphatase PP1-alpha catalytic subunit (Homo sapiens), P62136 | purified PP1alpha | inhibition, % at 6.7 µM | 320,000 compounds, 0.9% hits | AID 2235, 2010;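 active = inhibition above the mean inhibition of all tested compounds plus 3 SD, computed separately for each screening campaign, cut at about 15% in these data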
Target sequence (P62136 whole entry, looked up): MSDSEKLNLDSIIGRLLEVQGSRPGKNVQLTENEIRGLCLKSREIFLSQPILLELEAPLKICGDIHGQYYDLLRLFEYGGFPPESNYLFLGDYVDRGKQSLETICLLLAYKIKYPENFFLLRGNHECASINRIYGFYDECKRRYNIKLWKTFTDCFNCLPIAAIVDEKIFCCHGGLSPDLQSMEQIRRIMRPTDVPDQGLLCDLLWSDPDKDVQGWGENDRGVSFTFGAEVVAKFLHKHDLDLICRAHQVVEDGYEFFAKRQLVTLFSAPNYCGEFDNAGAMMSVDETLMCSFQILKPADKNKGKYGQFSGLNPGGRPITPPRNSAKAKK
PAFAH1B2 inh – PAFAH1B2 enzyme inhibitors, primary screen, biochemical, fluorescence polarization, human. Platelet-activating factor acetylhydrolase IB subunit alpha2 (Homo sapiens), P68402. recombinant PAFAH1B2, FP-rhodamine activity probe. inhibition, % at 3.39 µM. 340,000 compounds, 1.2% hits;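 active = inhibition above the mean of all tested compounds plus 3 SD, cut at about 24% in these data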;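 also: 0% = enzyme with DMSO and 100% = wells lacking PAFAH1B2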
pPAFAH FP inh – pPAFAH enzyme inhibitors, primary screen, biochemical, fluorescence polarization, human | Platelet-activating factor acetylhydrolase (Homo sapiens), Q13093 | recombinant pPAFAH, FP-rhodamine probe fluorescence polarization | inhibition, % at 3.39 µM | 330,000 compounds, 1.5% hits | AID 463082, 2010;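 active = inhibition above the mean inhibition across the screen plus 3 SD, cut at about 25% in these data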;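 also: inhibitors block binding of the rhodamine activity-based probe so polarization drops; 0% = enzyme with DMSO and 100% = wells lacking pPAFAH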
PAFAH2 FP inh – PAFAH2 enzyme inhibitors, primary screen, biochemical, fluorescence polarization, human | recombinant PAFAH2, FP-rhodamine activity probe | AID 492956, 2010 | inhibition, % at 3.39 µM | 340,000 compounds, 0.99% hits;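 active = inhibition above the mean over all tested compounds plus 3 SD, cut at about 30% in these data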;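 also: inhibitors block probe labeling of enzyme so polarization drops; 0% = enzyme with DMSO and 100% = wells lacking PAFAH2 protein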
PP1 confirm – PP1 phosphatase inhibitors, confirmation, biochemical, fluorescence, OMFP substrate, triplicate. shares compounds with PP1 inh. 1,900 compounds, 52% hits. inhibition, % at 6.7 µM. purified PP1alpha;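 active = mean PP1 inhibition above a set limit taken from the earlier primary screen, cut at about 15% in these data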
PP5 inh counter – PP5 phosphatase inhibition by PP1 hits, confirmation, counter-screen for PP1 inhibitor project, biochemical, fluorescence, triplicate; purified PP5c, OMFP fluorescence; shares compounds with PP1 inh; inhibition, % at 6.7 µM; 1,900 compounds, 4% hits;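 active = mean PP5 inhibition over triplicate wells above about 9.5% taken from the earlier PP1 screen, limit read from the data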
* = called active by the depositor; x = no result given. Compounds with a hit are over-represented: about 3.4% of the library has one in this group of screens.

SMILES	PAFAH1B3 FP inh	PP5 primary	PP1 inh	PAFAH1B2 inh	pPAFAH FP inh	PAFAH2 FP inh	PP1 confirm	PP5 inh counter
Cc1cccc(NC(=O)NCc2ccc3[nH]c(C)cc3c2)c1	3	2	-2	3	6	-4	x	x
O=C(CCCOc1ccccc1)Nc1cccc(S(=O)(=O)N2CCCCC2)c1	-3	2	3	4	3	2	x	x
COC(=O)CCC(=O)OC1(C)C(=O)C2=CN(C3CCCC3)C(c3ccc(OC)cc3)=CC2=C(Br)C1=O (stereo not drawn)	6	9.7*	17*	7	14	1	15	35*
CCOc1ccccc1N1CCN(Cc2cccc(OC)c2O)CC1	7	1	1	1	0	-2	x	x
CC1CCc2nc(NC(=O)Cc3cccs3)sc2C1 (stereo not drawn)	-1	1	2	4	0	7	x	x
Cc1c(NC(=O)c2cccc(-c3cc4ccccc4oc3=O)c2)cccc1-c1nc2ncccc2o1	-30	1	23*	-14	-10	-53	31*	0
COc1cccc2cc(C(=O)C3=C(O)C(=O)N(CCN4CCOCC4)C3c3ccc(C(C)(C)C)cc3)oc12 (stereo not drawn)	6	4	21*	6	9	13	27*	1
COc1ccc(CNC(=O)Cn2nc([N+](=O)[O-])c(Br)c2C)cc1	-3	0	-1	1	3	-1	x	x
O=C(O)/C=C/C(=O)N1CCN(c2ccccc2F)CC1	-6	-5	-1	6	5	-2	x	x
CC(C)(C)C(=O)OCc1nc(-c2ccc3c(c2)OCCO3)cs1	9	3	0	7	13	2	x	x
CCc1ccc(NC(=O)Cn2ncc3c4ccccc4n(C)c3c2=O)cc1	-16	-3	24*	-12	5	-11	22*	-5
Cc1c(CCOC(=O)CC23CC4CC(CC(C4)C2)C3)sc[n+]1CC(=O)c1ccccc1	1	-2	26*	1	2	3	-5	-1
O=C(COC(=O)COc1ccccc1)Nc1ncc(Cl)cc1Cl	7	x	x	1	12	7	x	x
COc1ccc(Cl)cc1C(=O)NNC(=O)c1n[nH]c2ccccc12	1	0	-2	-2	1	2	x	x
COc1cc(/C=N/NC(=O)C2CCN(CC(O)COCc3ccccc3)CC2)ccc1O (stereo not drawn)	-1	-1	-4	2	3	4	x	x
C[C@H](NC(=O)c1cc2cc(Cl)ccc2n1C)C(=O)N1CCC[C@H]1C(=O)O	5	1	-1	5	5	1	x	x
O=C(Nc1nc(-c2ccccn2)cs1)c1ncc(Cl)c(Cl)c1Cl	9	2	37*	5	8	9	41*	1
CN(C)/C=C1\SC(=S)N(c2ccc(Br)cc2)C1=O	-5	-2	-3	0	-36	11	x	x
COc1cc2c(cc1OC)C(C)N(C(=O)c1cc3n(n1)C(C(F)(F)F)CC(c1ccco1)N3)CC2 (stereo not drawn)	9	5	2	1	9	0	x	x
Cn1cccc1C(=O)Nc1nc(-c2ccccn2)cs1	3	6	32*	3	5	2	41*	1
CC1CCCN(S(=O)(=O)c2ccc(C(=O)Nc3nnc(C4=COCCO4)o3)cc2)C1 (stereo not drawn)	4	4	19*	8	3	4	1	-4
Cc1cc(C(=O)OCC(N)=O)c(C)n1-c1ccccc1	9	1	5	0	-3	-18	x	x
COCCNC(=O)C(c1ccccc1C)N(CCOC)C(=O)Cn1nnc2ccccc21 (stereo not drawn)	7	-1	-5	1	3	5	x	x
Cn1ccnc1C(=O)c1ccc(NN)c([N+](=O)[O-])c1	1	3	-4	1	8	5	x	x
CCN(C(=O)CSc1cc(C)c2ccc(OC)cc2n1)C1CCS(=O)(=O)C1 (stereo not drawn)	4	0	-2	1	-7	-1	x	x
SMILES	PAFAH1B3 FP inh	PP5 primary	PP1 inh	PAFAH1B2 inh	pPAFAH FP inh	PAFAH2 FP inh	PP1 confirm	PP5 inh counter
COc1ccc(-n2c(SCC(=O)Nc3sc4c(c3C#N)CCCC4)nnc2-c2ccccc2OC)cc1	0	3	18*	-4	2	-14	4	-1
NC(=O)c1nn(-c2ccccc2)nc1NC(=O)CN1CCCCC1	-1	4	47*	2	3	-10	-5	-6
Oc1ccc(CN2CCCCC2)c2cccnc12	8	2	3	1	5	2	x	x
CCCc1cc(=O)n2[nH]c(-c3ccc(Cl)cc3)cc2n1	0	0	-2	9	13	13	x	x
Clc1cccc(Cl)c1CNc1ccc(N2CCCC2)cc1	x	3	19*	x	27*	x	1	2
Cc1ccc(C)c(NC(=O)Cn2nc(-c3ccccc3)nc2-c2ccccc2)c1	3	1	20*	-1	3	-3	24*	-6
FC(F)(F)c1ccc(-c2noc(CN3CCCN(C4CCCCC4)CC3)n2)cc1	-1	2	-12	1	5	-2	x	x
CCOC(=O)N1CCN(Cc2nc(N)nc(Nc3ccc(Oc4ccccc4)cc3)n2)CC1	4	2	23*	3	17	5	4	-1
O=C(Nc1nc2n(n1)C(c1ccc(Cl)cc1)CC(c1ccc(Cl)cc1)N2)c1ccco1 (stereo not drawn)	x	4	23*	x	8	x	16*	-2
COc1ccc(-c2cc(-c3ccc(Cl)cc3)c(C#N)c(SCC(=O)O)n2)cc1	3	2	48*	3	-8	4	28*	0
COc1cccc(NC(=O)Cn2nnc(C(=O)Nc3cc(Cl)ccc3OC)c2N)c1	-10	0	18*	3	-5	-14	19*	-2
Cn1c2nc(=O)[nH]c(=O)c-2cc2ccccc21	3	x	x	6	x	7	x	x
Cc1ccc(Cn2nc(C)c(NC(=O)c3cc(-c4ccc5c(c4)OCO5)on3)c2C)cc1	x	2	24*	x	3	x	37*	-4
CCN(CC)C(=O)/C(=C/c1cn(S(=O)(=O)N(C)C)c2ccccc12)NC(=O)c1ccc(OC)cc1	-2	0	27*	8	1	-3	23*	-2
O=C(N1CCCCC1)N1CCN(C(c2ccccc2)c2ccccc2)CC1	-3	3	1	3	14	10	x	x
COC(=O)C1=COC(C)C2CN3CCc4c([nH]c5ccccc45)C3CC12 (stereo not drawn)	4	5	20*	4	11	10	-3	18*
